Test [1] has as its system XIP peptide (Xip251-270) binding. Put plainly: small-molecule binders of XIP peptide, primary screen, biochemical, small-molecule microarray, fluorescence 635/667 nm, 0.1 µg/mL protein (AID 1182). Particulars: fluorescent protein binding, 635 nm, higher = more signal, called active from +8 up or from −8 down.
A further test deals with XIP peptide (Xip251-270). The experiment in a line: small-molecule binders of XIP peptide, primary screen, biochemical, small-molecule microarray, fluorescence 635/667 nm, 0.5 µg/mL protein (AID 1183). Particulars: small-molecule microarray binding, fluorescence 635 nm; higher = more signal.
Test [2] is described as follows: Plasmodium falciparum growth inhibition, primary screen, strain 3D7, DAPI fluorescence, 100 nL (AID 1184).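 Also: parasites grown inside human red blood cells in medium with human serum.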 Particulars: P. falciparum 3D7 growth, 3 d, higher = more signal.
Test [3] concerns the target Homeobox protein Hox-A13 (Mus musculus) (UniProt Q62424). Put plainly: inhibitors of HoxA13-DNA binding, primary screen, biochemical, fluorescence polarization, labeled oligonucleotide (AID 1185). Particulars: 15 min, higher = more signal, called active from +8 up or from −8 down. (Fluorescence polarisation rises when a labelled molecule tumbles more slowly, as on binding a larger partner.)

Test [4] can be described thus: inhibitors of hydroxyurea-induced Chk1 phosphorylation, primary screen, imaging, HeLa, phospho-Chk1 antibody, percent positive cells (AID 1186). Particulars: hydroxyurea-induced phospho-Chk1 immunofluorescence imaging, higher = more signal.
Test [5] in a line: inhibitors of hydroxyurea-induced Chk1 phosphorylation, primary screen, imaging, HeLa, phospho-Chk1 nuclear intensity (AID 1187). Particulars: hydroxyurea-induced phospho-Chk1 immunofluorescence imaging, higher = more signal.

Molecules are shown by their SMILES. The source made the active and inactive calls. Unless noted, no rule for the calls is given here.

Homeobox protein Hox-A13 (Mus musculus), sequence (Q62424 whole entry, looked up): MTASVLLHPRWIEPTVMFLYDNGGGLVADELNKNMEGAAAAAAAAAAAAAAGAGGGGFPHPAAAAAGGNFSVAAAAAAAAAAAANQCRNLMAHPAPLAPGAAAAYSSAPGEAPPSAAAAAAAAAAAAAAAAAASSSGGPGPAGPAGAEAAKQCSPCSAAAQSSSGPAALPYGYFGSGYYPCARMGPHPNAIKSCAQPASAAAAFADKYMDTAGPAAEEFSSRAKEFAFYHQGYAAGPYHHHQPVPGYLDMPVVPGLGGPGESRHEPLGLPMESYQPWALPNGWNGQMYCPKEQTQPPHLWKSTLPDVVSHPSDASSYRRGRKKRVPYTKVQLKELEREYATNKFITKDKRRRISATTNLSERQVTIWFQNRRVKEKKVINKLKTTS

Regarding `COC(=O)[C@@]1(Cc2ccc(OC)cc2)[C@H]2c3cc(C(=O)N(C)C)n(CCN4CNCC4=O)c3C[C@H]2CN1C(=O)c1ccccc1`, the composite z-score is 0.384 (inactive) in test [1] and -0.144 in the test on XIP peptide (Xip251-270). Also, the z-score in test [2] was -1.23; in test [3], -4.73 (inactive); in test [4], -0.648 (inactive); in test [5] it was -0.397 (inactive).
With `CCOC(=O)C[C@H]1[C@H](OC(=O)c2cc3ccccc3oc2=O)[C@@H](NC(=O)Cc2ccc(OC)cc2)c2cc(OCCCO)ccc2N1C(=O)c1ccccc1`, the composite z-score is 0.48 (inactive) in test [1] and 0.853 in the test on XIP peptide (Xip251-270). Further, the z-score was -1.9 in test [2], -2.46 (inactive) in test [3], 0.907 (inactive) in test [4] and 0.546 (inactive) in test [5].
On to `[N-]=[N+]=NCc1ccccc1C[C@]1(C(=O)N2CCOCC2)N=C(c2ccc(OCCCO)cc2)O[C@H]1c1ccccc1N=[N+]=[N-]`, for which the composite z-score in test [1] is 0.141 (inactive); in the test on XIP peptide (Xip251-270), 0.229. The z-score in test [2] is -2.6; in test [3], -2.96 (inactive); in test [4] it was -0.551 (inactive); in test [5] it was -0.635 (inactive).
As to `CC(C)c1ccc(NN2C(C(O)c3cc(C(F)(F)F)cc(C(F)(F)F)c3)C=CC3C(=O)N(c4ccccc4)C(=O)C32)cc1` (stereo not given), the composite z-score in test [1] was 0.544 (inactive); in the test on XIP peptide (Xip251-270), 0.641. The z-score in test [2] is -0.764; in test [3], -3.49 (inactive); in test [4], 0.652 (inactive); in test [5], 0.417 (inactive).
With `COCCOC(=O)N1C(=O)[C@@]2(c3cc(C#CC4=CCCCC4)ccc31)[C@H](C(=O)N1CCc3cc(OC)c(OC)cc3C1)[C@H]1C(=O)O[C@H](c3ccccc3)[C@H](c3ccccc3)N1[C@@H]2c1ccc(OCCO)cc1`, the composite z-score in test [1] was 0.173 (inactive); with XIP peptide (Xip251-270), 0.383. The z-score in test [2] was -2.09; in test [3], 3.59 (inactive); in test [4] it was 0.206 (inactive); in test [5], 0.631 (inactive).
`COc1ccc(CCNC(=O)[C@@]2(Sc3ccc(C)cc3)CC(=O)N(C3CCCCC3)[C@@H]2c2ccc(CO)cc2I)cc1`: the composite z-score in test [1] is 0.0537 (inactive); in the test on XIP peptide (Xip251-270), 0.753. The z-score was -2.12 in test [2], -1.88 (inactive) in test [3], 0.431 (inactive) in test [4] and 1.23 (inactive) in test [5].
For `O=C1O[C@H](c2ccccc2)[C@H](c2ccccc2)N2[C@H]1[C@@H](C(=O)N1CCN(c3ncccn3)CC1)[C@]1(C(=O)Nc3ccc(C#CC4=CCCCC4)cc31)[C@H]2c1ccc(O)cc1`, the composite z-score in test [1] is 0.28 (inactive); in the test on XIP peptide (Xip251-270), 0.815. Besides, the z-score is -0.953 in test [2], 2.84 (inactive) in test [3], -0.329 (inactive) in test [4] and -0.513 (inactive) in test [5].
On to `COC(=O)[C@@]1(Cc2ccccc2)[C@H]2c3cc(C(=O)N(C)C)n(CCSCCO)c3C[C@H]2CN1C(=O)c1ccccc1`, for which the composite z-score is 0.115 (inactive) in test [1] and 0.443 with XIP peptide (Xip251-270). Moreover, the z-score in test [2] was -0.522; in test [3] it was -4.76 (inactive); in test [4], 0.585 (inactive); in test [5] it was 0.248 (inactive).
With `CCC(CC)C(O)C1C=CC2C(=O)N(C)C(=O)C2N1Nc1ccccc1` (stereo not given), the results for the composite z-score (in test [1]; with XIP peptide (Xip251-270)) were 0.544 (inactive) and 0.758, respectively. Moreover, the z-score is 0.865 in test [2], -3.63 (inactive) in test [3], -0.0753 (inactive) in test [4] and 0.0501 (inactive) in test [5].
As to `[N-]=[N+]=NCc1ccccc1[C@@H]1OC(c2ccc(OCCCO)cc2)=N[C@]1(Cc1ccccc1N=[N+]=[N-])C(=O)N1CCOCC1`, the results for the composite z-score (in test [1]; in the test on XIP peptide (Xip251-270)) were 0.129 (inactive) and 0.706, respectively. The z-score in test [2] is -2.03; in test [3], -2.15 (inactive); in test [4], 0.0823 (inactive); in test [5], 0.515 (inactive).
Take `CCCCC=C[C@@H](NC(=O)Oc1cccc(C(F)(F)F)c1)c1ccccc1`: the composite z-score in test [1] is -0.361 (inactive); with XIP peptide (Xip251-270), 0.168. In addition, the z-score was -1.01 in test [2], -0.127 (inactive) in test [3], 0.38 (inactive) in test [4] and -0.018 (inactive) in test [5].
`COc1ccc(CCN2C(=O)[C@@]3(c4ccc([N+](=O)[O-])cc4)CC(=O)N(C4CCCCC4)[C@@H]3c3ccc(CO)cc32)cc1`: the composite z-score in test [1] was 1.23 (inactive); in the test with XIP peptide (Xip251-270), 0.311. For the same compound, the z-score in test [2] is 0.706; in test [3] it was -0.544 (inactive); in test [4], 0.135 (inactive); in test [5], -0.0588 (inactive).
For `O=C(NCC(F)(F)F)[C@@H]1c2ccccc2C(=O)N(C2CCCCC2)[C@H]1c1ccc(CO)cc1`, the composite z-score in test [1] is 0.0572 (inactive); in the test with XIP peptide (Xip251-270), 0.434. Moreover, the z-score was -0.676 in test [2], -3.32 (inactive) in test [3], 0.142 (inactive) in test [4] and -0.156 (inactive) in test [5].
Consider `COc1cc2c(cc1OC)CN(C(=O)[C@@H]1[C@H]3C(=O)O[C@H](c4ccccc4)[C@H](c4ccccc4)N3[C@H](c3ccc(O)cc3)[C@@]13C(=O)Nc1ccc(C#CC4(O)CCCCCC4)cc13)CC2`, for which the composite z-score in test [1] was 0.479 (inactive); in the test with XIP peptide (Xip251-270) it was 0.774. The z-score in test [2] was -0.489; in test [3] it was -1.53 (inactive); in test [4], 0.263 (inactive); in test [5], 0.812 (inactive).
As to `C=CCOC(=O)[C@@H]1[C@H]2C(=O)O[C@H](c3ccccc3)[C@H](c3ccccc3)N2[C@H](c2ccc(OCCOC(=O)[C@@H]3C[C@@H]4C(=O)N[C@@H](CCCC[N+](C)(C)C)C(=O)N4[C@@H]3c3cccc(OCCO)c3)cc2)[C@@]12C(=O)Nc1ccc(I)cc12`, the composite z-score is 1.18 (inactive) in test [1] and 0.786 in the test on XIP peptide (Xip251-270). Also, the z-score in test [2] is 0.0875; in test [3], 6.23 (inactive); in test [4] it was -0.558 (inactive); in test [5], 0.16 (inactive).

Source of the values: PubChem BioAssay.
